Molecules are shown by their SMILES. Records with an inconclusive call do not appear. Where a call stands in place of a potency, no number is given. The source made the active and inactive calls. Calls follow the shape of the dose curve; as a rule, active = well fitted curve in the direction sought with a large enough effect; inconclusive = small, poorly fitted or top-dose-only effect, or another doubt; inactive = no such curve, though single readings can be large; an effect the other way counts as inactive or inconclusive.

The first assay can be described thus: qHTS of Nrf2 Activators: LOPAC Validation (AID 624149). Conditions: Nrf2/ARE reporter cell assay; series mostly up to 46.1 µM. Summed up:
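Following overnight seeding in 5% FBS OPTI-MEM, AREc32_Fluc cells receive compounds for a 24 hr incubation at 37 deg C with 5% CO2. Steady-Glo is added, and after 30 min at RT luminescence is recorded.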
(In general: Quantitative high-throughput screening tests each substance at several concentrations.)
Turning to `O=Nc1c(-c2c(O)[nH]c3cc(Br)ccc23)[nH]c2ccccc12`, the compound was classed as inactive.

Regarding `C[C@@H](N)C1CCC(C(=O)Nc2ccncc2)CC1` (some centres undefined), the compound was classed as inactive.

Turning to `CNC[C@H](O)c1ccc(O)c(O)c1`, the result was inactive.

A short description of another assay: Cytotoxicity counterscreen for NFkB agonists and antagonists (AID 624476).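 Also: cells exposed to compound for 48 hours.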 Also: potency is read from the fitted curve at half-maximal effect. Conditions: NFkB reporter cell line viability counterscreen; series mostly up to 46.1 µM.
On to `Nc1nc(Cl)nc2c1ncn2[C@H]1C[C@H](O)[C@@H](CO)O1`, for which the Potency was 27000 nM (active).

Turning to `Cc1cccc(-c2[nH]ncc2-c2ccc3ncccc3n2)n1`, the Potency entry is “inactive”.

With `Cc1cccc(C#Cc2ccccc2)n1`, the Potency entry is “inactive”.

With `CC(C)C[C@H](NC(=O)[C@H](Cc1ccccc1)NC(=O)c1cnccn1)B(O)O`, the Potency was 9.3 nM (active).

Regarding `CCOC(=O)C1=C(O)C(=O)N(Cc2ccccc2)C1`, the Potency result is “inactive”.

As for `C[C@@H](N)C1CCC(C(=O)Nc2ccncc2)CC1` (some centres undefined), the Potency entry is “inactive”.

On to `CCN(CCO)CCCC(C)Nc1ccnc2cc(Cl)ccc12` (centres undefined), for which the Potency result is “inactive”.

For the compound `Cc1ccc(Nc2nccc(N(C)c3ccc4c(C)n(C)nc4c3)n2)cc1S(N)(=O)=O`, the Potency result is “inactive”.

For the compound `Nc1cccc2c1CN(C1CCC(=O)NC1=O)C2=O` (centres undefined), the Potency entry was “inactive”.

On to `Cc1ccc(NC(=O)c2ccc(CN3CCN(C)CC3)cc2)cc1Nc1nccc(-c2cccnc2)n1`, for which the Potency entry is “inactive”.

Consider `CCN(CC)CCOc1ccc(Nc2ncc3cc(-c4c(Cl)cccc4Cl)c(=O)n(C)c3n2)cc1`, for which the Potency was 2350 nM (active).

The values are drawn from PubChem BioAssay (NCATS).
